# Key:
# Assay in all cases: DAPPL (digital affinity profiling via proximity ligation, sequencing); 10 mM Tris-HCl pH 7.5, 50 mM NaCl, 1 mM DTT, 4% glycerol, room temperature, 30 min; GST-TFs on glutathione beads, 16-mer random dsDNA library, 0.1% formaldehyde crosslink after washing; high values mean tight binding
# Conditions in all cases: protein: recombinant; tags: N-terminal GST; dsDNA, one strand shown
# FLI1 = target: T1, FLI1 (Homo sapiens, UniProt Q01543 1-452)
# T1 sequence: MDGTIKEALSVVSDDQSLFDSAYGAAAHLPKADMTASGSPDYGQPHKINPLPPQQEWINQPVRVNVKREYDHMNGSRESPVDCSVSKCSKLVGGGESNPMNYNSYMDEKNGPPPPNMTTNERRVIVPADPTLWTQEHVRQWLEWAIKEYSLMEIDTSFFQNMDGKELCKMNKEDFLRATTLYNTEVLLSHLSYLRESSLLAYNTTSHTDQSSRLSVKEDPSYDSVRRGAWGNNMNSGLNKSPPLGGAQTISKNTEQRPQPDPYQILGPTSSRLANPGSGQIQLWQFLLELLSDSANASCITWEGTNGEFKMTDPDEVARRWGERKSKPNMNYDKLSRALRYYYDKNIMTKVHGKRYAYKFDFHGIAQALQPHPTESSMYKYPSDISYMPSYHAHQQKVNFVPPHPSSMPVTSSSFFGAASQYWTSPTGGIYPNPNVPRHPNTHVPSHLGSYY
# Procedure, shortened: (§1)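 Binding signal is given per hexamer as its read frequency for a factor divided by its frequency in the tag-only sample. GST-fused human transcription factors were expressed in yeast, captured on glutathione beads, barcoded with DNA and pooled with that sample, then incubated with 200 nmole of a 16-mer random double-stranded DNA library in Tris/NaCl/DTT/glycerol buffer for 30 min at room temperature. The pools were then washed, crosslinked, proximity-ligated, amplified by PCR and sequenced on an Illumina NextSeq500.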
# ELK1 = target: T2, ELK1 (Homo sapiens, UniProt P19419 1-428)
# T2 sequence: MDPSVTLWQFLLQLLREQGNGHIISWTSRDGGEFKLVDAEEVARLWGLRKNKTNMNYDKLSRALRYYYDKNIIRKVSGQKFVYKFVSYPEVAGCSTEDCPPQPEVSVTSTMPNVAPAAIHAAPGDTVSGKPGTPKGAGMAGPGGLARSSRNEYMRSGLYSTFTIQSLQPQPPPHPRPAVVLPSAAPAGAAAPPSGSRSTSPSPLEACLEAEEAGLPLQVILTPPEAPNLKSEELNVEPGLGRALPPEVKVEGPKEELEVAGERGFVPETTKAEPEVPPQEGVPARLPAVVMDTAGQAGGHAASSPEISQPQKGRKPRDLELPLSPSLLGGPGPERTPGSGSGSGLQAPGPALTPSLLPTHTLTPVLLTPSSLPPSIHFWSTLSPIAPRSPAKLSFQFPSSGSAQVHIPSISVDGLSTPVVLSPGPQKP
# Procedure, shortened: as §1
# GABPA = target: T3, GABPA (Homo sapiens, UniProt Q06546 1-454)
# T3 sequence: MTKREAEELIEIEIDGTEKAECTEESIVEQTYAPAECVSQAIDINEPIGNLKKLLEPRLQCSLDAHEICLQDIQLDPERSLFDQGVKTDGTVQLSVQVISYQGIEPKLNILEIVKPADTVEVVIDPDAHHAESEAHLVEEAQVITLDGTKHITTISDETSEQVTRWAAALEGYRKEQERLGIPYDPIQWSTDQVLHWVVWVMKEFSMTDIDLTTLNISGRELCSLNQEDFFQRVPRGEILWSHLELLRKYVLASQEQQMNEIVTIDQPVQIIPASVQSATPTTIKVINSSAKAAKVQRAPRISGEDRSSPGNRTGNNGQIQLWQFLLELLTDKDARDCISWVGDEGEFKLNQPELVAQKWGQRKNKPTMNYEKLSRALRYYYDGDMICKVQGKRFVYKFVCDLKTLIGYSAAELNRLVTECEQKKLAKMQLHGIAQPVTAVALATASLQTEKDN
# Procedure, shortened: as §1
# ERG = target: T4, ERG (Homo sapiens, UniProt P11308 1-479)
# T4 sequence: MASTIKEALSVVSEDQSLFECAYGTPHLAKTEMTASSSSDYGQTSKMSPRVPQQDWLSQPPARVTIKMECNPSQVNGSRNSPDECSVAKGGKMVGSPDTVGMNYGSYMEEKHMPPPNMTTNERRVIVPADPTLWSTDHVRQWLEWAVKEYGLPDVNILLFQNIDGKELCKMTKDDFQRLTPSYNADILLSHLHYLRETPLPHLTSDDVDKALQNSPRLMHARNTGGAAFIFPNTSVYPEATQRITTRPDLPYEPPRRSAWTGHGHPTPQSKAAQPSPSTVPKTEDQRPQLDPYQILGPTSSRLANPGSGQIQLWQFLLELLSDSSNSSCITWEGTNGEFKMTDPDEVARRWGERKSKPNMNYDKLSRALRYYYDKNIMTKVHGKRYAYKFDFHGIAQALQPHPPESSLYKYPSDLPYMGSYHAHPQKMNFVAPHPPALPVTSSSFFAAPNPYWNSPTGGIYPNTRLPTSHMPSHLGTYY
# Procedure, shortened: as §1
# ELF1 = ELF1 (Homo sapiens, UniProt P32519 1-619)
# ELF1, sequence (P32519 whole entry): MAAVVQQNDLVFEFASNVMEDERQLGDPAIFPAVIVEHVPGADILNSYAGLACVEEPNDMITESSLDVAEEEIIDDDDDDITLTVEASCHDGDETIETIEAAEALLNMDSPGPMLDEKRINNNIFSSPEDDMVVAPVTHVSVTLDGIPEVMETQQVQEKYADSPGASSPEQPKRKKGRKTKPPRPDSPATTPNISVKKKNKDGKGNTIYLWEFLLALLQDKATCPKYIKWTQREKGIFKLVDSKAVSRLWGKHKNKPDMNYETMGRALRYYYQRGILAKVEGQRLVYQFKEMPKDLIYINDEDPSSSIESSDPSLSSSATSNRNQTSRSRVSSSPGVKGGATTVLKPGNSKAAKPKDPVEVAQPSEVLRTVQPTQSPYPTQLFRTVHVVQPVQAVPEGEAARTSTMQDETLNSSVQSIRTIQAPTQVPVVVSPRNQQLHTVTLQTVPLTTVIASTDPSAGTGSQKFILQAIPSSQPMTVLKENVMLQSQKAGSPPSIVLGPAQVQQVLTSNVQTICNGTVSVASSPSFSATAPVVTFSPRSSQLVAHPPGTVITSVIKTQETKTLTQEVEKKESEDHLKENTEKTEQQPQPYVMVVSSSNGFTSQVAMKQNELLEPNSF
# Procedure, shortened: as §1
# EHF = target: T5, EHF (Homo sapiens, UniProt Q9NZC4 1-300)
# T5 sequence: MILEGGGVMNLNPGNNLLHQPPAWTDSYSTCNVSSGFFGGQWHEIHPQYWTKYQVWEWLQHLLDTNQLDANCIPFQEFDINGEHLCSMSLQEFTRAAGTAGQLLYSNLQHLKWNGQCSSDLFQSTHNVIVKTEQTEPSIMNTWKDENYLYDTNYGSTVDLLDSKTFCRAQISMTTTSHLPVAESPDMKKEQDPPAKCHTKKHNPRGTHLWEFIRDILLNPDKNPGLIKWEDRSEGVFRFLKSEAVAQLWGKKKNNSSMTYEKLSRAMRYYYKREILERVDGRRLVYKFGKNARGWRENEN
# Procedure, shortened: as §1
# SPIB = SPIB (Homo sapiens, UniProt Q01892 1-262)
# SPIB, sequence (Q01892 whole entry): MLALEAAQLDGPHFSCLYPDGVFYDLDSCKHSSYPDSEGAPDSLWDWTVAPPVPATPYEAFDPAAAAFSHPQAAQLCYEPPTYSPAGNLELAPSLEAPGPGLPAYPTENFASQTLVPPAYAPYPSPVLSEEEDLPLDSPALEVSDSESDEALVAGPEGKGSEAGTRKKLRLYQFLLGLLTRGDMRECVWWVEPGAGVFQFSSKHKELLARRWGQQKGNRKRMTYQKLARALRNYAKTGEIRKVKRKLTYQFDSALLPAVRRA
# Procedure, shortened: as §1
# FEV = target: T6, FEV (Homo sapiens, UniProt Q99581 1-238)
# T6 sequence: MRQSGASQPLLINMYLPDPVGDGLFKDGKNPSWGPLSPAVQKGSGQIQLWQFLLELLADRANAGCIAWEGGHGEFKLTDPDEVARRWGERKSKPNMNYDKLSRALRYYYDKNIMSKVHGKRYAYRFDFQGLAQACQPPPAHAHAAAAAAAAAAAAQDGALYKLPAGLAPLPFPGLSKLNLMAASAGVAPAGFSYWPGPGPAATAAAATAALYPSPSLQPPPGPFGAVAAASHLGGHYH
# Procedure, shortened: as §1
# ETV5 = ETV5 (Homo sapiens, UniProt P41161 1-510)
# ETV5, sequence (P41161 whole entry): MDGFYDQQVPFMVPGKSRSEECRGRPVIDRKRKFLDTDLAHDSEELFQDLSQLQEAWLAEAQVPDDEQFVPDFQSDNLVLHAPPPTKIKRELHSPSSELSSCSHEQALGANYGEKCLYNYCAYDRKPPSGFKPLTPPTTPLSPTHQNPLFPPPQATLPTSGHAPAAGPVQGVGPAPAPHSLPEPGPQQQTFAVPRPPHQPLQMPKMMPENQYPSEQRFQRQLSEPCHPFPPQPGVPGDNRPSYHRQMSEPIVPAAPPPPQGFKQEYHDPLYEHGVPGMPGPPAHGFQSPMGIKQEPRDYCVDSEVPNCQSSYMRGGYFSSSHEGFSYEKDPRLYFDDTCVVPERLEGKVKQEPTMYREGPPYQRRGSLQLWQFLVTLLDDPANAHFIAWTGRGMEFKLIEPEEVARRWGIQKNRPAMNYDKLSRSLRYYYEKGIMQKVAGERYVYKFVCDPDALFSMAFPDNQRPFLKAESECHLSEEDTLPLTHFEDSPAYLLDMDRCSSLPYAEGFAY
# Procedure, shortened: as §1
# SPIC = target: T7, SPIC (Homo sapiens, UniProt Q8N5J4 1-248)
# T7 sequence: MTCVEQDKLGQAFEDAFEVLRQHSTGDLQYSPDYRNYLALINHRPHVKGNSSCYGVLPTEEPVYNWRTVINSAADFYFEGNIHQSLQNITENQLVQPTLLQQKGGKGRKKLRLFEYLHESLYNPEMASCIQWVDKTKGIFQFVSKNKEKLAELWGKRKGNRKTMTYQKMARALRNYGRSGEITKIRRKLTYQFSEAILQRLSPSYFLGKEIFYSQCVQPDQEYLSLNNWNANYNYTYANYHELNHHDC
# Procedure, shortened: as §1
# ELF4 = ELF4 (Homo sapiens, UniProt Q99607 1-663)
# ELF4, sequence (Q99607 whole entry): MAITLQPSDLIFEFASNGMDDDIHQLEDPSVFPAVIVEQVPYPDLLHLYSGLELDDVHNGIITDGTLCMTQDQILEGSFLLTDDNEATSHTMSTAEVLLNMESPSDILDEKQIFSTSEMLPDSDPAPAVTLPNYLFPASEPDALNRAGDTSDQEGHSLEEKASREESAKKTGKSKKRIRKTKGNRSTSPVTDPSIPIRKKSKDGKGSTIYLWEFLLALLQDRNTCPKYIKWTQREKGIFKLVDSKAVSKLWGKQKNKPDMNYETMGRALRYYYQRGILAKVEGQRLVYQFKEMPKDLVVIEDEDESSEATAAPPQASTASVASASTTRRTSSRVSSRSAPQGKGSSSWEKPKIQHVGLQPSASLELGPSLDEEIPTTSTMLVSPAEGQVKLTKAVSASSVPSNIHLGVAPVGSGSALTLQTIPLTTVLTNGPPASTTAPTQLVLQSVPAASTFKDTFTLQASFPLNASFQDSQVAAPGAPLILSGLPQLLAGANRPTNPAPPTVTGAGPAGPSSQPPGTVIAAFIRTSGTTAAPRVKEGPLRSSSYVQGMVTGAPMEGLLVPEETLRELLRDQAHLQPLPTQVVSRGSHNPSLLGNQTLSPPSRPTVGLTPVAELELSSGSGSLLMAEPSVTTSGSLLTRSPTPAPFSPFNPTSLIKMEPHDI
# Procedure, shortened: as §1
# ERF = target: T8, ERF (Homo sapiens, UniProt P50548 1-548)
# T8 sequence: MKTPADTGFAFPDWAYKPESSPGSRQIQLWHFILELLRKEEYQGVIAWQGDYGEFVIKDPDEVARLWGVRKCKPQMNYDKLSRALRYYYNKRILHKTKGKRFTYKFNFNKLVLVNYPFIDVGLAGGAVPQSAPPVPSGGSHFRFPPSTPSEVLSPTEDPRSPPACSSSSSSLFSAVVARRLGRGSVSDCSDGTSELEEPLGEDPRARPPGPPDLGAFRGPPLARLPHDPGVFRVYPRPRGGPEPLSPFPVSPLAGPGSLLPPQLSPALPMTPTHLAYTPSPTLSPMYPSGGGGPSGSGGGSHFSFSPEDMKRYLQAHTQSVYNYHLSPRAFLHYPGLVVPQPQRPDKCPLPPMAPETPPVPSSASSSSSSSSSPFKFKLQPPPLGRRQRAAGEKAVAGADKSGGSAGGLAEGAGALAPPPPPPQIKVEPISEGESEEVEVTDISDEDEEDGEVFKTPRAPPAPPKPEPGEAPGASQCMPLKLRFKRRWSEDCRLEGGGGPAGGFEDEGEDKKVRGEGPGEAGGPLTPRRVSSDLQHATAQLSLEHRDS
# Procedure, shortened: as §1
# ETV3L = target: T9, ETV3L (Homo sapiens, UniProt Q6ZN32 1-361)
# T9 sequence: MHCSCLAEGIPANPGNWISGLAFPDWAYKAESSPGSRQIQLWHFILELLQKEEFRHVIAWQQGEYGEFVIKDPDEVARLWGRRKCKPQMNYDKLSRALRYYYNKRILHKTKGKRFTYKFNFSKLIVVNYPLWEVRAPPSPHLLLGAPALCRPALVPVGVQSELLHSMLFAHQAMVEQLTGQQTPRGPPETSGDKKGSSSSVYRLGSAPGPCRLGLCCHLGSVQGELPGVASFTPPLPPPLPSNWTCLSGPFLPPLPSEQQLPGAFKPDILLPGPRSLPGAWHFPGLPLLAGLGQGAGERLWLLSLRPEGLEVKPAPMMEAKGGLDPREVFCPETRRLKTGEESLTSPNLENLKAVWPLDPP
# Procedure, shortened: as §1
# ETS2 = target: T10, ETS2 (Homo sapiens, UniProt P15036 1-469)
# T10 sequence: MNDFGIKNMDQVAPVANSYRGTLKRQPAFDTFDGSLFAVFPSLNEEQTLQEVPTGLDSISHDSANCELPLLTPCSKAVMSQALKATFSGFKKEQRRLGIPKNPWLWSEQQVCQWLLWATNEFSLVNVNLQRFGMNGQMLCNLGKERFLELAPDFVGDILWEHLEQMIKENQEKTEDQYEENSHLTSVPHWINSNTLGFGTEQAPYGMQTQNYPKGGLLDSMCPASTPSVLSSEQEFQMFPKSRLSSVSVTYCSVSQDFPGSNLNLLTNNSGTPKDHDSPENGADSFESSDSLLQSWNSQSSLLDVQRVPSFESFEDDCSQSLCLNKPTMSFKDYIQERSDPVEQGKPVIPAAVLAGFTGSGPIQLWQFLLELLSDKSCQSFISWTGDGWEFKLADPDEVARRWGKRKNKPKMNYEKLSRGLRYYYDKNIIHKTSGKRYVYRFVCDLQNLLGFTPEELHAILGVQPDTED
# Procedure, shortened: as §1
# ELF5 = target: T11, ELF5 (Homo sapiens, UniProt Q9UKW6-2 1-255)
# T11 sequence: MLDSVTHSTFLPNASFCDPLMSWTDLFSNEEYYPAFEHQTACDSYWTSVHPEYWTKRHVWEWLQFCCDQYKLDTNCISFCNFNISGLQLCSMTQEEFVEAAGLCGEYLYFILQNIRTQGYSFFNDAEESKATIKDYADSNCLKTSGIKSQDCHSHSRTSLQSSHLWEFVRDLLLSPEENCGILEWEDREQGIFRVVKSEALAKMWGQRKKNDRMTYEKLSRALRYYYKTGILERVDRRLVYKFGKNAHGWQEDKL
# Procedure, shortened: as §1
# ETV3 = target: T12, ETV3 (Homo sapiens, UniProt P41162-2 1-143)
# T12 sequence: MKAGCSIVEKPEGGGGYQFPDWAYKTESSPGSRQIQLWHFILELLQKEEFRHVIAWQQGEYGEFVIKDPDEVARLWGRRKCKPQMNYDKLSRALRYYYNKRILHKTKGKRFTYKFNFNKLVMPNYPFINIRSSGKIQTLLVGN
# Procedure, shortened: as §1
# ETV6 = ETV6 (Homo sapiens, UniProt P41212 1-452)
# ETV6, sequence (P41212 whole entry): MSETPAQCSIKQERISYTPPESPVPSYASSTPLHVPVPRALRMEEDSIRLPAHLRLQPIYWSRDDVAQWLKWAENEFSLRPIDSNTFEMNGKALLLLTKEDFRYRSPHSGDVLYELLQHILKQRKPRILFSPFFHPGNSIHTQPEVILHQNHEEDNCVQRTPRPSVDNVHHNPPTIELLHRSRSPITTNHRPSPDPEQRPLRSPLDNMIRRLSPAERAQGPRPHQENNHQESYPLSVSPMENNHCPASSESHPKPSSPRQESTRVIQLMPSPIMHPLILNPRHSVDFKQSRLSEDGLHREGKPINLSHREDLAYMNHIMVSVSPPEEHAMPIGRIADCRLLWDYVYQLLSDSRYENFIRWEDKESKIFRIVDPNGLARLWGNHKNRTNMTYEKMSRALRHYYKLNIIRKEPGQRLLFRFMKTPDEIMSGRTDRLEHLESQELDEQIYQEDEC
# Procedure, shortened: as §1
sequence,measurement,setting,value
CCGCTG,binding signal,FLI1,"1.13 fold enrichment (6-mer frequency, TF over GST control)"
same,binding signal,ELK1,"1.03 fold enrichment (6-mer frequency, TF over GST control)"
same,binding signal,GABPA,"1.02 fold enrichment (6-mer frequency, TF over GST control)"
same,binding signal,ERG,"1.05 fold enrichment (6-mer frequency, TF over GST control)"
same,binding signal,ELF1,"1 fold enrichment (6-mer frequency, TF over GST control)"
same,binding signal,EHF,"1.05 fold enrichment (6-mer frequency, TF over GST control)"
same,binding signal,SPIB,"1.07 fold enrichment (6-mer frequency, TF over GST control)"
same,binding signal,FEV,"1.11 fold enrichment (6-mer frequency, TF over GST control)"
same,binding signal,ETV5,"1.06 fold enrichment (6-mer frequency, TF over GST control)"
same,binding signal,SPIC,"1.08 fold enrichment (6-mer frequency, TF over GST control)"
same,binding signal,ELF4,"1.06 fold enrichment (6-mer frequency, TF over GST control)"
same,binding signal,ERF,"1.03 fold enrichment (6-mer frequency, TF over GST control)"
same,binding signal,ETV3L,"1.04 fold enrichment (6-mer frequency, TF over GST control)"
same,binding signal,ETS2,"1.06 fold enrichment (6-mer frequency, TF over GST control)"
same,binding signal,ELF5,"1.03 fold enrichment (6-mer frequency, TF over GST control)"
same,binding signal,ETV3,"1.08 fold enrichment (6-mer frequency, TF over GST control)"
same,binding signal,ETV6,"1.11 fold enrichment (6-mer frequency, TF over GST control)"
